This is an account of results in PubChem BioAssay AID652065 (The Scripps Research Institute Molecular Screening Center, 2013).

Values joined by “and” are separate entries in the source; they are usually repeats but may differ in a detail not shown here. Equal values may be shown once. Out of some 4,300 compounds screened, about 3,000 (70%) were called active.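 How the source made its calls: active means inhibition above a per-plate cutoff, the mean inhibition of sample wells plus 3 SD (cut at about 35% in these data); inactive means the rest.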 So high a share suggests a set chosen from earlier hits. Not all results are given here. A structure can be active in one record and inactive in another.

A short description of the assay: small molecules binding CAG repeat RNA – biochemical, fluorescence, confirmation (AID 652065).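 Further: loss of TO-PRO-1 fluorescence as compound displaces dye from 1x1 AA loop RNA; 0% = DMSO only wells and 100% = 100 µM mitoxantrone.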 The conditions noted are these: r(CAG) RNA repeat, TO-PRO-1 dye displacement fluorescence; at 3 µM; stronger effect = higher value.
As for `Cc1cc(C)cc(OCC(=O)Nc2cc(NC(=O)COc3cc(C)cc(C)c3)cc(C(=O)O)c2)c1`, the inhibition is 78.6% (active).
`Cc1cccc(C)c1NC(=O)C(c1ccc(C(F)(F)F)cc1)n1c(=O)c(-c2ccco2)nc2ccccc21` (stereo not drawn): the inhibition is 26.2% (inactive).
Consider `Cc1ccc([C@@H]2CC=C(C(=O)O)[C@H](c3cccc(Cl)c3)N2S(=O)(=O)c2ccc(C)cc2)cc1`, for which the inhibition was 80.4% (active).
To `O=C(CCc1ccccc1Cl)Nc1ccc(S(=O)(=O)Nc2nccs2)cc1` belongs 39.1% (active); to `COc1cc(/C=C2/C(=O)NN(c3cccc(Cl)c3)C2=O)cc(Br)c1O`, 24.5% (inactive); to `CCOc1ccc(-n2c(SCC(=O)Nc3cc(C(=O)O)ccc3Cl)nc3ccccc3c2=O)cc1`, 52.9% (active).
To `Cc1ccc(OCCC(=O)Nc2ccc(S(=O)(=O)Nc3nccs3)cc2)cc1` belongs 35% (active); to `C=CCNc1nc(N)c(C(=C(C#N)C#N)c2ccccc2)s1`, 15.9% (inactive); to `O=S(=O)(Nc1ccc(O)c2ccccc12)c1ccc(OC(F)(F)F)cc1`, 52.9% (active).
As for `O=C(NC(=S)Nc1ccccc1C(=O)O)c1ccc(-c2ccc(Br)cc2)o1`, the figure is 82.7% (active); as for `O=C(Nc1nnc(-c2ccccc2)o1)c1cc(-c2cccs2)nc2ccccc12`, 68.2% (active).
For the compound `CCCc1ccc(OCC(=O)NNC(=S)NC(=O)c2ccco2)cc1`, the inhibition is 56.7% (active).
Turning to `NS(=O)(=O)c1ccc(NC2=CC(c3ccc(F)cc3)N(c3ccc(S(N)(=O)=O)cc3)C2=O)cc1` (stereo not drawn), the inhibition was 12.6% (inactive).
To `O=C(Nc1nc(-c2ccco2)c(-c2ccco2)s1)c1ccco1` belongs 34.7% (active).
As for `N#CCC(=O)Nc1ccc(C(=O)OCC(=O)Nc2sc3c(c2C#N)CCCC3)cc1`, the figure is 33.2% (inactive); as for `COc1ccc(-c2cc(C(=O)NC(Cc3c[nH]c4ccccc34)C(=O)O)c(C)o2)cc1OC` (stereo not drawn), 61.4% (active).
To `Cc1cc(C(=O)N/N=C/c2ccc(O)c([N+](=O)[O-])c2)c(C)n1-c1ccc(F)cc1` belongs 42.6% (active); to `COc1ccccc1/C=C/C=N/n1c(-c2ccc(Cl)cc2Cl)n[nH]c1=S`, 42.1% (active); to `Cc1ccc(NC(=O)CC2S/C(=N/N=C3\CCCc4ccccc43)NC2=O)cc1` (stereo not drawn), 54.7% (active).
With `Cc1cc2nc(-c3ccco3)c(Cc3cccc(F)c3)n2c(C)c1Br`, the inhibition was 30.1% (inactive).
For the compound `N#Cc1ccccc1CN1C(=O)S/C(=C/c2cccn2-c2cccc(C(=O)O)c2)C1=O`, the inhibition was 63.3% (active).
To `CCCOc1ccc(Cn2c(O)cc(=O)[nH]c2=O)cc1` belongs 18.4% (inactive); to `COc1ccc(NS(=O)(=O)c2cc(NC(=O)CC(=O)c3ccc([N+](=O)[O-])cc3)ccc2C)cc1`, 44.4% (active); to `CSc1ccc(C=Nn2c(-c3ccc(F)cc3)n[nH]c2=S)cc1`, 41.7% (active).
For the compound `O=C(O)c1[nH]c2ccccc2c1C(c1cccc(O)c1)c1c(C(=O)O)[nH]c2ccccc12`, the inhibition is 38.5% (active).
To `Cc1ccc(S(=O)(=O)NCCC(c2ccccc2)c2ccccc2)cc1C(=O)O` belongs 28% (inactive); to `O=C(O)c1cccc(NC(=O)c2cc(-c3cccc(Cl)c3)nc3ccccc23)c1`, 46.1% (active).
For `COC(=O)c1ccc(COc2ccc(/C=C/C(=O)c3ccc(OC)c(CSCC(=O)O)c3)cc2OC)cc1`, the inhibition is 66.9% (active).
As for `N#Cc1c(-c2ccccc2)nc(SCc2ccc([N+](=O)[O-])cc2)[nH]c1=O`, the figure is 58.7% (active); as for `Cc1cc(OC(C)C(=O)Nc2ccc(S(=O)(=O)Nc3onc(C)c3C)cc2)cc(C)c1Cl` (stereo not drawn), 62.4% (active); as for `N#Cc1c(NC(=O)C2CC(Cl)=CCC2C(=O)O)sc2c1CCCCC2` (stereo not drawn), 38% (active).
To `O=C(Nc1cccc(F)c1)c1cc(-c2ccco2)nc2ccccc12` belongs 4.09% (inactive); to `O=C(O)c1ccc2c(c1)C(=O)N(c1ccc(/C=C/C(=O)c3ccccc3)cc1)C2=O`, 65.3% (active); to `Fc1cccc(Cc2c(-c3cccc(Cl)c3)nc3ccc(Br)cn23)c1`, 40.3% (active).
Turning to `Nc1cccc(-c2cc(-c3ccccc3)nc(-c3cccc(N)c3)n2)c1`, the inhibition was 21.8% (inactive).
To `CCc1nnc(NS(=O)(=O)c2ccc(N=Cc3c(C)[nH]n(-c4ccc(C)cc4)c3=O)cc2)s1` belongs 69.2% (active); to `Cc1ccc(-c2nn(-c3ccccc3)cc2/C=C2\SC(=S)N(CCCCCC(=O)O)C2=O)o1`, 56% (active); to `Cc1ccc(C)c(Cn2nnc3c(=O)[nH]c(C(=O)Nc4ccc(F)cc4)nc32)c1`, 43.2% (active).
As for `O=C(Nc1nncs1)c1ccccc1NS(=O)(=O)c1cccs1`, the figure is 30.2% (inactive); as for `CCSc1nsc(NC(=O)Nc2cccc(C(C)=O)c2)n1`, 26.3% (inactive); as for `COc1cc2ccccc2cc1C(=O)Nc1ccc(S(=O)(=O)Nc2cc(C)on2)cc1`, 58.8% (active).
As for `Cc1ccc2nc(N3C(=O)C(O)=C(C(=O)c4ccco4)C3c3cccc(O)c3)sc2c1` (stereo not drawn), the figure is 73.8% (active); as for `Cc1ccccc1OCC(=O)Nc1nnc(S(=O)(=O)N2CCCC2)s1`, 33.1% (inactive); as for `Cc1cc(/C=N/Nc2ccc([N+](=O)[O-])cn2)c(C)n1-c1cccc(C(=O)O)c1`, 35% (active).
Turning to `CCN1C(=O)/C(=C2/Sc3ccccc3N2CCCS(=O)(=O)O)SC1=S`, the inhibition was 29.9% (inactive) and 46.4% (active).
To `Oc1c(Cl)cc(Cl)c(Cl)c1Cc1c(O)c(Cl)cc(Cl)c1Cl` belongs 91.4% (active); to `Cc1ccc(Nc2nc(-c3ccc(O)cc3O)cs2)nc1`, 23.4% (inactive); to `COc1ccc(Cl)cc1-n1c(=S)sc2c(=O)n(-c3ccc(F)cc3)c(SCC(=O)O)nc21`, 28.9% (inactive).

The term inhibition denotes the percentage by which the read-out fell short of the control.
